Measurements taken from the supplement of paper PMC6555819.

Each sequence was assayed on VDR:RXRa (NR concentration 270 nM, RXRa partner concentration 90 nM) (assay: PBM binding z-score (relative to random genomic background probes); higher = stronger binding; sequences stand for … in GC…GCGATTGACAGCGTAGAATGAAGG).
Experimental: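 Protein-binding microarray (Agilent 4x180K custom design, double-stranded 60-nt probes: 5' GC cap, 34-nt variable region, 24-nt constant primer region; full probe sequence given). Purified or IVT nuclear receptor:RXRα heterodimers (3:1 NR:RXRα, mostly 270:90 nM) or homodimers were incubated for 1 h in PBS with 2% milk and no ligand, then detected with Alexa488 antibodies. Fluorescence from o1-orientation probes (~5 replicates averaged) was converted to z-scores against 500 random hg19 background probes. Variable regions are seed direct-repeat (DR0–DR5) sites, all their single-nucleotide variants and half-site ablations.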

Row | Sequence | PBM binding z-score
1 | CAAACTAGGTCACGAAAGATCAAAGTCGAATGAC | 3.03
2 | CGAACTAGGTCATTGGCAGGACAGTGAATAGTAA | 2.07
3 | TCATATAGGTACATGCTAGGTGAAAGTCCGATCT | 0.884
4 | ATATGTAGGGTATCGGGTCATTCAGTTTGCGCAT | 5.05
5 | ATCTCTAGGTAAGGCTCAGTTCAGTGAAGAACGC | 0.553
6 | CCTCGGAGGACAGAAGATCAGAGCTGTCCGCTTT | -0.618
7 | AGAATGAGGTTACCAAAGATCAGAGAAACGCTTG | 1.36
8 | CGTCAAAGATCAACTAAGGTAACGTAAAGCACGC | 0.78
9 | CCTACTGGGCAATTCAGAGGTCATTGATCATATG | 3.49
10 | CCTACCAGGCCAGGGTCACTCAAGCATTTCGCTT | 2.7
11 | TCATATAGGTAGACAGGTGAAAGTCCGTAAGTTA | 0.905
12 | GCTTACGGGTCTAAGGTTATAGCATGAATAGAAT | 1.01
13 | ACTATTAGTTGACTTAGGGCATCCGATACGACGC | 0.439
14 | CAAACTAGTTCACCGGAAGGTCAAAGTCCGCATG | 5.4
15 | ACTATTAGTTGAGTTAGGGCAACCGATACGACGC | 0.0394
16 | ATCTCTAGGTAAAGTACAGTGAAAGATCGATAGA | -0.177
17 | TCTAGCAGGCCAGAGGGTCACTCAAGAGGTACGG | 1.28
18 | ATCGAAAGGTCGTGAGTTGAGTATACAGAAAGGC | 3.51
19 | GCTGCTAGGTCAACTGATGGTCAGCTGAAGCTCG | 1.61
20 | CAAACTAGGTCACCTGAAGGTCAAAGTCCGCATG | 5.59

Row | Sequence | PBM binding z-score
21 | TCTTGTGGATCAGCAGGTTAAGAAAGCTGGCCAA | 0.405
22 | TCTCGGAGGACAGGAAAGGTCAGAGCTCGACATC | 2.7
23 | TAGCCTAGGTCAGATCGGGCCAGTAGACGCTATA | 0.169
24 | AGAATGAGGTTACCAAACATCAGGGAAACGCTTG | 1.04
25 | CGTCCAAGGTCAATGCTAGGACAGTGAAAGCATT | 3.83
26 | CAGCCTAGATCAGGGCCAGTATAGGAGGAACGTT | -0.746
27 | TTACCAAGGTGAAAGGTCGTCGATGCACGCCTTG | 3.09
28 | ACTAGTTGATCAGCTGAGGTCACACACAATTCGG | 4.02
29 | ATCGAAAGGTCGACGACGTGAGTATACACCGTTT | 2.25
30 | GGAACGAGGGCAAGTTAATAGCAGAGTTTGATGG | 0.803
31 | ATCTCTAGGTAACAAGTTCAGTGAGAGAGAGGAC | 2.22
32 | GCTCGGAGGACAAGGTCAGAGATTTGTCCGTAGA | 1.22
33 | GCGACTGGGGCATCAGCAGTTTACCATAACTTAA | -0.0228
34 | AGAACGAGGGCAATGAGTAGATAGCACGGGTGGC | 1.15
35 | TCATATAGGTAAATGCTAGGTGAAAGTGCGATCT | 0.984
36 | CCGACTGGGTCATAAGGTTACCATAAGCCAGCCC | 2.81
37 | CAGACTAGGTCACAGAGGTCAAAGTCCGTGCGTA | 7.98
38 | CCGACTGGGGCAGAAAGGATACCATACCATCCGG | -0.772
39 | CCTAGTTGGTCCGGAGGTCACACACCGGATATGA | 3.77
40 | GCTCGGATGACAAGGTCAGAGCTTTGTCCGTAGA | 0.722
